From PubChem BioAssay
MCF10A rerep = inducers of DNA re-replication in MCF 10A breast cells | AID 624296 | actives 2.9% (n = 350,000) | Potency, µM (doses to about 46.1 µM), for inactives: at the top dose activity, positive = re-replication, usual class: activators | MCF 10A DNA re-replication, Hoechst nuclear intensity, 48 h; note: % of control where 0% means no effect; nearly all actives have a fitted effect of over 50% in size
KB-3-1 tox = kills parental KB-3-1 adenocarcinoma cells. KB-3-1 viability, CellTiter-Glo ATP luminescence, 72 h. Potency, µM (highest dose often 46.1 µM), actives largely listed as cytotoxic. actives 1.4% (n = 400,000); note: % is set by controls: 0 for no effect and ±100 for the full control effect; nearly all actives have a fitted effect of over 60% in size
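KB-3-1 cells, DMEM (no phenol red) + 10% FBS; compound by pin transfer, 72 h, 37 °C. Readout: CellTiter-Glo luminescence after 10 min. Data normalized, curve-fitted.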
SW480 rereplic = inducers of DNA re-replication in SW480 colon cancer cells. SW480 DNA re-replication, Hoechst DNA content imaging, 48 h. Potency, µM (doses to about 46.1 µM), for the others: at the top dose re-replication activation, actives largely listed as activators. actives 1.8% (n = 340,000). AID 624297; note: % of control where 0% means no effect; nearly all actives have a fitted effect of over 55% in size
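Quantitative HTS format with DMSO vehicle controls; 48 hr drug incubation at 37 C, then 40 min Hoechst staining and scanning imager measurement at 405 nm excitation.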
KB-V1 MDR tox = KB-V1 MDR subline cytotoxicity. KB-V1 MDR cells viability, CellTiter-Glo, 72 h. Potency, µM (top dose mostly 46.1 µM), hits mostly cytotoxic. actives 3.4% (n = 400,000). AID 1347076; note: % is set by controls: 0 for no effect and ±100 for the full control effect; nearly all actives have a fitted effect of over 60% in size
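Cytotoxicity via CellTiter-Glo luminescence after 72 h compound exposure at 37 degrees C. Cells: drug-selected KB-V1 line, DMEM phenol-red free plus 10% FBS. Compounds tested at multiple concentrations; normalized data fitted to concentration-effect curves.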
HT1080 IDH1KD tx = kills HT-1080 cells with IDH1 knockdown | AID 686971 | Potency, µM (titrated, usually from 46.1 µM), for the others: at the highest dose activity, negative = toxicity, actives largely listed as cytotoxic | HT-1080 IDH1 knockdown viability, ATP luminescence, 48 h | actives 2% (n = 360,000);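 note: 0% = DMSO wells and -100% = cell-free medium wells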
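IDH1KD HT-1080 cells, 750/well, RPMI + 5% FBS; compound pinned after 2 h settling; 48 h, 37 °C; CellTiter-Glo luminescence; % activity normalised to DMSO and no-cell wells; curves fitted, classed by r2 and efficacy.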
HT1080-NT tox = kills 2HG-producing HT-1080-NT fibrosarcoma cells; HT-1080-NT fibrosarcoma viability, CellTiter-Glo ATP luminescence, 48 h; Potency, µM (doses to about 46.1 µM), without a hit: top-dose activity, negative = less viability, most hits filed as cytotoxic; actives 1.6% (n = 360,000); AID 686970;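 note: NT is the 2HG producing partner of a matched IDH1 knockdown line; 0% = DMSO-treated cells and -100% = media-only wells without cells; nearly all actives have a fitted effect of over 55% in size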
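Viability of the 2HG-overproducing fibrosarcoma line after 48 hours of compound exposure at 37 degrees C was determined by luminescence with CellTiter-Glo, and concentration-effect curves were then fitted and categorized.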
Starred values were filed as active, the others as inactive; i = inactive; ? = inconclusive; nt = no result shown; [ ] = remark or other dose. Most compounds without a hit are left out; they make up all but 8% or so of the library. Calls come from the whole dose curve; as a rule, active = well fitted curve in the direction sought with a large enough effect; inconclusive = small, poorly fitted or top-dose-only effect, or another doubt; inactive = no such curve, though single readings can be large; an effect the other way counts as inactive or inconclusive. Potency is the fitted concentration of half-maximal effect.

SMILES | MCF10A rerep | KB-3-1 tox | SW480 rereplic | KB-V1 MDR tox | HT1080 IDH1KD tx | HT1080-NT tox
COc1cccc(CN2C(=O)c3cccc(N)c3C2=O)c1 | 18.4µM* | i | ? | i | -10.8% | -5.8%
CCOC(=O)Nc1cccc2ccccc12 | -4.1% | i | -2.1% | i | 1.8% | 3.0%
CCCCCCCCN=C1NC(=O)CS1 | 3.3% | ? | -11.9% | 13µM* | 4.7% | 4.4%
O=C(CN1C(=O)c2cccc3cccc(c23)C1=O)NCCCO | -0.5% | i | -10.8% | i | 17.8% | 17.4%
COc1ccccc1N(C)S(=O)(=O)c1ccc(Cl)c(C(=O)OCc2c(C)noc2C)c1 | 16.4µM* | i | ? | i | -1.9% | 0.1%
Cc1cc(C)n(-c2nc(NCCC(C)C)c3c4c(sc3n2)COC(C)(C)C4)n1 | 3.1% | i | -5.5% | 2.31µM* | 9.7% | 18.5%
Cc1cccc(NC(=O)c2cc(-c3ccccn3)nc3ccccc23)c1C | ? | ? | 16.2% | 10.3µM* | -20.7% | ?
COc1ccccc1-c1nnc(NC(=O)c2ccccc2F)o1 | -0.9% | i | -4.4% | ? | -18.6% | 0.9%
Cc1ccc(C2(c3ccccc3)NC(=O)N(CC(=O)N3CC(=O)Nc4ccccc43)C2=O)cc1C (stereo unspecified) | 0.7% | i | -17.3% | i | -21.5% | 0.3%[9.24 µM]
Cc1ccc(S(=O)(=O)N2CCCOC2)cc1 | -17.6% | i | 0.3% | i | 10.9% | 15.8%
CCOc1ccc2nc(N(CCN(CC)CC)C(=O)/C=C/c3cccs3)sc2c1 | ? | i | 29.1µM* | i | -20.2% | -27.6%
Cc1cccc2c1-c1sc(C(=O)Nc3nccs3)cc1CO2 | 3.66µM* | i | 7.31µM* | i | -1.4% | -7.0%
Cc1cc(C)c2nc(N3CCC(C(=O)N4CCN(c5ncccn5)CC4)CC3)sc2c1 | 0.4% | i | ? | i | 0.7%[9.24 µM] | -19.7%
C=CCn1c(=O)c2ccccc2n2c(SCC(=O)NC(C)C)nnc12 | 1.7% | i | -0.4% | i | 7.9% | 5.8%
O=C1CCC(/C=C/c2ccccc2)=NN1Cc1ccccc1Cl | 12.8% | i | 1.4% | i | -5.5% | -2.0%
O=C(CSc1nc2ccccc2nc1N1CCCCC1)N1CCN(c2ccccc2)CC1 | 4.11µM* | ? | 0.9% | 20.6µM* | -7.1% | -18.1%
CO[C@@H]1CN(C)C(=O)c2ccc(NC(=O)C3CCC3)cc2OC[C@H](C)N(CC2CCCCC2)C[C@H]1C | nt | i | nt | ? | ? | ?
Cc1ccc(Cl)c(NC(=O)CCl)c1Cl | 4.4% | 23.1µM* | 10.6% | i | -10.1% | -27.3%
CCNC(=S)N(CCc1ccc(S(N)(=O)=O)cc1)C1CC(=O)N(c2ccccc2)C1=O (stereo unspecified) | -11.8% | ? | ? | i | ? | -27.7%
CC1CN(c2nc3ccccc3nc2SCC(=O)Nc2cccc(C(F)(F)F)c2)CC(C)O1 (stereo unspecified) | ? | 23.1µM* | 5.9% | i | -17.3% | ?
COc1ccc(-c2csc(NC(C)=O)n2)cc1OC | 0.3% | i | -19.4% | i | -3.5% | 1.0%
CC1CCCN(c2nc3c(c(=O)n(C)c(=O)n3C)n2CCSc2nc3ccccc3o2)C1 (stereo unspecified) | 3.0% | i | -16.6% | 2.59µM* | 0.3% | -1.2%
Cc1nc2c(cnn2-c2ccccc2Cl)c(=O)n1-c1ccc(N2CCC(C)CC2)cc1 | 4.0% | 16.4µM* | -0.8% | 6.51µM* | -27.1% | -10.0%
Cc1ccccc1NC(=O)NCCc1ccc(Cl)cc1 | ? | i | -12.6% | ? | 0.8% | -0.3%
COc1ccc(C(CCNCc2ccc(N(C)C)cc2)c2ccccc2OC)cc1 (stereo unspecified) | ? | i | 5.3% | ? | 29.1µM* | ?
CCn1c(-c2cc(OC)c(OC)c(OC)c2)n[nH]c1=S | -7.5% | i | 4.1% | 10.3µM* | 7.1% | 9.0%
